Experimental findings from PubChem BioAssay (NCI) are described below.

“And” between values parts separate entries of the source, which are not always exact repeats. Equal entries are not always repeated. This is part of a sample that, as a whole, favours compounds with a hit. Of some 83,000 tested, about 20% had one in any assay.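 For each line, cells grew in 96-well plates with the test compound present at a single concentration for 48 hours.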 Unmarked numbers belong to inactive results. The source made the active and inactive calls. How the source made its calls: active means growth percent below 10; inactive means the rest.

In this experiment the test system is HT29 colon. Put plainly: NCI-60 one-dose screen, 48 h (100 = growth as untreated, 0 = no growth, -100 = all killed). As to conditions: 10 µM unless noted.
`Cc1cc(Br)ccc1-n1cc(C#N)c(N)c1C(=O)c1ccc(Br)cc1`: the growth was 102%.

For the molecule `CCCCCCN1C=C/C(=C\C(=O)n2ccc3ccccc32)c2ccccc21`, the growth is 65.1%.

For `Cc1ccc(CSC2=C(Cl)CN(c3ccc(Cl)cc3)C2=O)cc1`, the growth is 116%.

For the molecule `Clc1ccc(CSc2nnc(-c3ccc(Cl)cc3)n2-c2ccccc2)cc1`, the growth is 84%.

In the case of `NS(=O)(=O)c1ccc(CCn2c(-c3ccc(C(=O)O)cc3)nc(-c3ccccc3)c2-c2ccccc2)cc1`, the growth was 106%.

In the case of `CC(=C(c1ccc(OCCCN(C)C)cc1)c1ccc(OCCCN(C)C)cc1)c1ccc(Cl)cc1`, the growth is 45.7%.

As for `CC[C@]12CC(C(=O)OC)=C3Nc4ccccc4[C@@]34CCN(C14)[C@@H]1c3cc4c(cc3O[C@@H]1[C@H]2O)NC1=C(C(=O)OC)C[C@@]2(CC)C3N(CC[C@@]143)C[C@H]1O[C@H]12` (stereo not given in full), the growth is 12.2%.

For the molecule `Cc1ccc(-c2csc(N/N=C/c3cccs3)n2)cc1`, the growth was 99.4%.

Take `CN1CCC[C@]2(C)[C@H]3CC[C@@H]4[C@@H]5[C@H]6OC[C@@]5(CCC6(C)C)CC[C@@]4(C)[C@]3(C)CC[C@H]2C1(C)C`: the growth was 21.6%.

As to `O=S(=O)(Oc1ccc(-c2cn3ccoc3n2)cc1)c1cccc(C(F)(F)F)c1`, the growth was 103%.

Turning to `CC(Nc1c(C#N)cnc2ccc(-c3cncc(-c4n[nH]c(=O)o4)c3)cc12)c1ccccc1` (stereo not given), the growth was 20.2%.

`C#CCN(C)CCCOc1ccc(NC(=O)CCCCCCCCC(=O)NO)cc1Cl`: the growth is 67.8%.

As to `CCCc1cc2cc(-n3nc(CC)c4c3CC(C)(C)CC4=O)cc(NC3CCC(O)CC3)c2c(=O)[nH]1` (stereo not given), the growth was 7.9% (active).

As to `O=C(CN1CCN(c2cc(=O)[nH]c3ccc(F)cc23)CC1)N(c1ccccc1)c1ccccc1`, the growth is 110%.

As to `CN1CCN(c2ccc(Nc3nc(NCCCNS(=O)(=O)c4cccc(F)c4)c4sccc4n3)cc2)CC1`, the growth was -68.7% (active).

In the case of `COc1ccc(C(=NNS(=O)(=O)c2ccc(C)cc2)c2ccccc2)cc1OC`, the growth is 103%.

Turning to `COc1ccc(/C=N/NC(=O)c2c(N)nn(C)c2Nc2ccccc2)cc1Oc1ccccc1`, the growth is 110%.

In the case of `C#C[C@]1(O)CC[C@H]2[C@@H]3CC=C4c5sc(NCc6ccccc6)nc5CC[C@]4(C)[C@H]3CC[C@@]21C`, the growth is -7.33% (active).

In the case of `Cc1cc(NS(=O)(=O)c2ccc(NC(=O)CSc3nc4ccccc4c(=O)n3-c3ccccc3)cc2)no1`, the growth is 104%.

Turning to `CC(C)NC(=O)c1cc(-c2ccc(NC(=O)Nc3ccc(F)c(C(F)(F)F)c3)cc2)nc2cccnc12`, the growth was 91%.

As to `CCOC(=O)c1cccnc1Nc1ccc(NC(=O)Nc2ccc(Cl)c(C(F)(F)F)c2)cc1`, the growth is 36.1%.

On to `O=C(CSc1nc2ccccc2c(=O)n1-c1ccc(S(=O)(=O)Nc2ccc(Cl)nn2)cc1)Nc1ccc(S(=O)(=O)Nc2ccc(Cl)nn2)cc1`, for which the growth was 106%.

`COc1cc(-c2nc(-c3ccccc3)[nH]c2-c2ccnc(NCCCNS(=O)(=O)c3ccc(C(F)(F)F)cc3)n2)ccc1Cl`: the growth is 43.9% and 17.9%.

In the case of `Cc1csc(/N=C(N)/N=C(\N)c2cccc(C#N)c2)n1`, the growth is 62.4%.

Consider `CC[C@]12C=CCN3CC[C@]4(C(=C(C(=O)OC)C1)Nc1cc5c(cc14)[C@@H]1[C@H](O5)[C@@H](O)[C@@]4(CC)CC(C(=O)OC)=C5Nc6cc(O)ccc6[C@@]56CCN1C46)C32` (stereo not given in full), for which the growth was 4.53% (active).

`COc1ccc(OC)c(CCn2cncc2-c2c[nH]c3ccc(Cl)cc23)c1`: the growth was 10.1%.

`Cc1ccc(-c2cc3nc(C(Cl)Cl)nc(-c4ccc(S(=O)(=O)N(C)C)cc4)n3n2)cc1`: the growth was 66.5%.

As to `CC1=C(C)C(=O)C(Nc2cccc(C(=O)OC(C)(C)C)c2)=C(Cl)C1=O`, the growth is 98.2%.

Consider `COC(=O)c1ccc(NC2=C(Cl)C(=O)C(C)=C(C)C2=O)cc1`, for which the growth was 63.3%.

Consider `Cc1nc(/N=C(N)/N=C(\N)c2cccc(Br)c2)sc1C`, for which the growth is 17.8%.

Consider `COC(=O)c1cccc(NC2=C(Cl)C(=O)c3nc(C)ccc3C2=O)c1`, for which the growth is 110%.

As for `CN(C)c1ccc(/C=N/Nc2nc(N/N=C/c3ccc(N(C)C)cc3)nc(N3CCCCC3)n2)cc1`, the growth is -4.67% (active).

Take `OCC(Nc1ncnc2ccc(-c3cnc4cnccn34)cc12)c1ccccc1` (stereo not given): the growth was 83.5%.

Take `COc1ccc(-c2cc(-c3ccc(N4CCOCC4)cc3)n3c(n2)nc2ccccc23)cc1OC`: the growth is 105%.

`CCOC(=O)c1c(NC(=O)c2cccc(C(F)(F)F)c2)sc2c1CCC(=O)C2`: the growth is 65.4%.

Consider `CN1CCN(c2ccc(Nc3nc(NCCCNS(=O)(=O)c4ccc(Cl)cc4)c4sccc4n3)cc2)CC1`, for which the growth is -69.7% (active).

With `CCOC(=O)C(=O)Nc1ccc2c(ccn2C(=O)c2cccc(F)c2)c1`, the growth is 101%.

On to `CCOc1cccc(/C(N)=N/C(N)=N/c2nc3ccccc3s2)c1`, for which the growth is 106%.

For `CN1CCN(c2ccc(Nc3nc(NCCCNS(=O)(=O)c4ccc(C(F)(F)F)cc4)c4sccc4n3)cc2)CC1`, the growth is -75.8% (active).

As to `Cc1ccc2c(n1)C(=O)C(Cl)=C(Nc1cccc(C(F)(F)F)c1)C2=O`, the growth is 105%.
